According to PubChem BioAssay AID588458 (Sanford-Burnham Center for Chemical Genomics, 2011):
About 3,000 (0.83%) of roughly 360,000 compounds were called active. Shown is part of a subset that was picked to be rich in actives. Values without a mark were called inactive. Cut-off read from the data, not from the text of the source: active = inhibition above about 50%; inactive = the rest.

Target: DNA (cytosine-5)-methyltransferase 1 (Homo sapiens) (UniProt P26358)
Assay: human DNMT1 methyltransferase inhibitors, primary screen, biochemical, molecular beacon, fluorescence, HinP1I cleavage, uHTS (AID 588458)
Settings: at 10 µM, stronger effect = higher value

Sequence of DNA (cytosine-5)-methyltransferase 1 (Homo sapiens) (P26358 504-1616 limits assumed): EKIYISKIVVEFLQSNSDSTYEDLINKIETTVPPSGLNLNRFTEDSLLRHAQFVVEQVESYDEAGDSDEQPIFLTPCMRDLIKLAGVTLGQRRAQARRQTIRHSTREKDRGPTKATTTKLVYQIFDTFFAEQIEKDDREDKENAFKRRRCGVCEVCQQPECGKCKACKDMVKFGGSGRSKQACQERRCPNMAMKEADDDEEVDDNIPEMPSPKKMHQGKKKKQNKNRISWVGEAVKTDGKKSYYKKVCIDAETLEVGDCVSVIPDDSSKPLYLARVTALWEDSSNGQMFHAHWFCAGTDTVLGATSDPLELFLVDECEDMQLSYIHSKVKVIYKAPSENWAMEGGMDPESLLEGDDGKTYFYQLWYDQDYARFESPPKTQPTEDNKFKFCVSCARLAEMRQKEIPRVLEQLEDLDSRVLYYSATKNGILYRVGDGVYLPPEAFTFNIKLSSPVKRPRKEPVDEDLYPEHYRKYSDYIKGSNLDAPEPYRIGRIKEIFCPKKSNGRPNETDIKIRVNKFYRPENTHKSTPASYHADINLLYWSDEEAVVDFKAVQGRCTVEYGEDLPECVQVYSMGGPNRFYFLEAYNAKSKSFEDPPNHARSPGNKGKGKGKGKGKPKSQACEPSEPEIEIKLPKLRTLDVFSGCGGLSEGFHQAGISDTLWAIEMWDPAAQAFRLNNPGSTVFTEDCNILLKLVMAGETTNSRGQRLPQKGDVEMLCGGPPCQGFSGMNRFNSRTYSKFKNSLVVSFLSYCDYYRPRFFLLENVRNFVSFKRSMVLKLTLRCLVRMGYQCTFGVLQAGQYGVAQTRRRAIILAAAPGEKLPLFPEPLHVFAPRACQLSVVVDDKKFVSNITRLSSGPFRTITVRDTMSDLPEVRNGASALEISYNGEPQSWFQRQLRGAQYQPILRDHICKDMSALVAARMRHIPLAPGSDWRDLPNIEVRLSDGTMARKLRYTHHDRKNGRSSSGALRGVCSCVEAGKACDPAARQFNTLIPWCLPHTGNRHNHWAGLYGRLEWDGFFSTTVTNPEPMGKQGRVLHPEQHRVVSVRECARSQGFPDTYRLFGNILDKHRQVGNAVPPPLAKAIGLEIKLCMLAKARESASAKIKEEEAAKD

| Compound | inhibition (reported as % activation of signal) |
| --- | --- |
| C=CCOC(=O)C1=C(C)NC(C)=C(C(=O)OCC=C)C1c1cccs1 | 13.3% |
| COc1ccc(CCc2nnc(CCC(=O)NCc3cnn(-c4ccccc4C)c3)o2)cc1 | -0.69% |
| CC(=O)Nc1ccc(S(=O)(=O)Nc2cc(C)cn(Cc3ccc(C)cc3)c2=O)cc1 | -4.47% |
| CC1CCCN(Cc2nc3c(c(=O)n(C)c(=O)n3C)n2CC(=O)c2ccccc2)C1 (centres undefined) | -2.35% |
| Cc1cc(C(=O)OCC(=O)NCc2ccco2)c(C)n1-c1ccccc1 | 55.9% (active) |
| CC(C)CCNC(=O)c1ccc2c(Cl)c3c(nc2c1)CCC3 | -1.49% |
| CCN(Cc1ccncc1)C(=O)CCc1ccccc1 | -1.63% |
| Cc1ccc(CN2CC(N3CCC(Cc4ccccc4)CC3)CS2(=O)=O)cc1 (centres undefined) | -0.65% |
| Cc1ccc(-c2cc(C(=O)NCc3cn(C)nc3C)c3cc(Br)ccc3n2)cc1 | 54.2% (active) |
| COc1ccccc1C(CNC(=O)c1cccc(NS(=O)(=O)c2ccc(Br)cc2)c1)N(C)C (centres undefined) | 2.12% |
| CCOC(=O)C(NC(=O)CC(C)C)(Nc1sc2c(c1C(N)=O)CCCC2)C(F)(F)F (centres undefined) | 85.2% (active) |
| COc1ccccc1-c1oc2ccccc2c1C#CCCCCO | -0.24% |
| COc1ccc(NC(=O)CCCC2CCCCC2)c(OC)c1 | 1.18% |
| COC(=O)COc1ccc2c(c1C)O/C(=C\c1ccco1)C2=O | -2.61% |
| O=C(O)C1CCC(CNS(=O)(=O)c2ccc(Br)cc2)CC1 (centres undefined) | 0.46% |
| CCCCN(C=O)c1c(CC)nc2c(OCCC3CCCCC3)cccn12 | -6.04% |
| CC1(C(=O)NS(=O)(=O)c2ccccc2)CCN1C(=O)c1ccccc1 (centres undefined) | -2.49% |
| O=C(COC(=O)c1cnc(Cl)c(Cl)c1)NCc1ccco1 | 30.3% |
| CC1(C)CC(=O)C(C=NCCC2=CCCCC2)=C(O)C1 | 6.68% |
| C/C(=N\Nc1ccccc1)c1cccs1 | -15% |
| O=C(NCCc1ccc(F)cc1)c1ccc(S(=O)(=O)N2CCCCC2)cc1 | -2.12% |
| CC1(C(=O)NCc2ccc3c(c2)OCO3)CCN1CCc1ccccc1 (centres undefined) | 0.65% |
| CCCCCCc1cc2cc(-c3nnc(-c4ccccc4)o3)c(=O)oc2cc1O | 88.6% (active) |
| Cc1ccc(NS(=O)(=O)c2c(C)[nH]c(C)c2C(=O)N2CCCCC2)c(C)c1 | 12.2% |
| O=C(OCCO)c1cc(Cl)c(C(=O)OCCO)cc1Cl | -0.85% |
| Cc1ccc(-c2nn(-c3ccccc3)cc2/C=C2\SC(=S)N(CCCCCC(=O)O)C2=O)o1 | 87.9% (active) |
| CN(C)CCNC(=O)c1cccc(-c2cnc3c(NC=O)cc(-c4cccc(C(F)(F)F)c4)cn23)c1 | -1.67% |
| CCCCN(C)CCNC(=O)CSCc1ccc(C)cc1 | 1.5% |
| c1ccc(CSc2nnc(-c3ccco3)c(-c3ccco3)n2)cc1 | 113% (active) |
